From PubChem BioAssay (NCATS)
Results filed as inconclusive are left out. Active and inactive are the calls of the source. Calls come from the whole dose curve; as a rule, active = well fitted inhibition curve with a large enough effect; inconclusive = small, poorly fitted or top-dose-only effect; inactive = flat fitted curve, though single readings scatter.
% is set by controls: 0 for no effect and ±100 for the full control effect; potency is the fitted concentration of half-maximal effect.

The compounds below were run on KB-3-1 (assay: Cytotoxic Profiling of Annotated Libraries Using Quantitative High-Throughput Screening (AID 1296008; note: nearly all actives have a fitted effect of over 60% in size)). Conditions: Five cell lines viability, CellTiter-Glo ATP luminescence, 48-72 h; max response: hits give low values.
Procedure, shortened: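 Cells exposed to compounds for 48 or 72 hr at 37 degrees Celsius. Viability read as ATP-coupled luminescence with CellTiter-Glo after 10 min at room temperature.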
In the case of CC(=O)O[C@H]1CC[C@H](C)[C@@]2(C)[C@H](OC(C)=O)c3c(C)coc3C(=O)[C@H]12, the max response is reported as 6.49% (inactive). For CC1(C)CCC2(C(=O)OC3OC(CO)C(O)C(O)C3O)CCC3(C)C(=CCC4C5(C)CCC(OC6OC(C(=O)O)C(OC7OC(CO)C(O)C(O)C7O)C(OC7OC(CO)C(O)C(O)C7O)C6O)C(C)(C)C5CCC43C)C2C1 (stereo not given), the max response was 6.58% (inactive). O=S(=O)(NC1CCC(c2cc(F)ccc2F)(S(=O)(=O)c2ccc(Cl)cc2)CC1)C(F)(F)F (stereo not given) was tested, and the max response was 5.9% (inactive). In the case of CS(=O)(=O)N(CC(=O)NCC1CC1)c1cc(C(F)(F)F)ccc1Cl, the max response is reported as 5.98% (inactive). In the case of CC(=O)O[C@@H]1[C@H](O[C@@H]2O[C@@H](CO)[C@H](O)[C@H]2O)[C@@H](O[C@@H]2O[C@@H](C)[C@H](O[C@@H]3OC[C@@H](O)[C@H](O)[C@H]3O)[C@@H](O)[C@H]2O)[C@H](OC(=O)[C@]23CCC(C)(C)C[C@H]2C2=CCC4[C@@]5(C)CC[C@H](O[C@@H]6O[C@H](C(=O)O)[C@@H](O)[C@H](O)[C@H]6O[C@@H]6O[C@H](CO)[C@H](O)[C@H](O)[C@H]6O)[C@@](C)(C=O)C5CC[C@@]4(C)[C@]2(C)CC3)O[C@@H]1C (stereo not given in full), the max response is reported as 5.7% (inactive). For CC1(C)CCCC2(C)C(CO)C(CO)=CCC12 (stereo not given), the max response was -2.42% (inactive). For C/C=C(/COC(=O)/C(C)=C/C)C(=O)OC(CC)c1ccc(OC)c(OC)c1 (stereo not given), the max response was 9.77% (inactive). For CCCN1CCN(c2ccc(C(=O)NC3(C(=O)NCC#N)CCCCC3)cc2)CC1, the max response was -7.48% (inactive). In the case of C=C[C@H]1[C@H](O[C@@H]2O[C@H](CO)[C@@H](O)[C@H](O)[C@H]2O)OC=C(C(=O)OC)[C@H]1C[C@@H]1c2cc(O)c(O)cc2CCN1C(C)=O, the max response is reported as -1.92% (inactive). With CC(C)C(N)C(=O)OCCOCn1cnc2c(=O)[nH]c(N)nc21 (stereo not given) the max response was -4.91% (inactive). With C[C@@H]1O[C@@H](O[C@H]2[C@H](O)[C@@H](O[C@@H]3O[C@H](CO)[C@@H](O)[C@H](O[C@@H]4O[C@H](CO)[C@@H](O)[C@H](O)[C@H]4O)[C@H]3O)[C@H](O[C@H]3CC[C@@]4(C)C(=CC[C@@H]5C4CC[C@@]4(C)C5C[C@@H]5OC6(CC[C@@](C)(CO[C@@H]7O[C@H](CO)[C@@H](O)[C@H](O)[C@H]7O)O6)[C@@H](C)[C@@H]54)C3)O[C@@H]2CO)[C@H](O)[C@H](O)[C@H]1OC1OC(CO)C(O)C(O)C1O (stereo not given in full) the outcome was “inactive”. With CC(C)CC1NC(=O)C(C)NC(=O)C(CC(C)C)OC(=O)CCCNC1=O (stereo not given) the outcome was “inactive”. With CC1OC(OC2CCC3(C)C(CCC4(C)C3CC=C3C5CC(C)(C)CCC5(C(=O)OC5OC(CO)C(O)C(O)C5O)CCC34C(=O)O)C2(C)C)C(O)C(O)C1O (stereo not given) the max response was 4.21% (inactive). COc1ccc(CNC(=O)c2cc(-c3cncc(C)c3)ncc2-c2nccs2)nc1OC was tested, and the outcome was “inactive”. In the case of Cc1cc(C(=O)Nc2cccc(C(=O)Nc3cccc(C(F)(F)F)c3)c2)on1, the max response is reported as -0.787% (inactive). COc1cc2c(cc1O)[C@H](c1ccc(O[C@@H]3O[C@H](CO)[C@@H](O)[C@H](O)[C@H]3O)c(OC)c1)[C@@H](CO)[C@](O)(CO)C2 was tested, and the outcome was “inactive”. With CC(=O)OC1C(c2ccccc2)CCC(c2ccccc2)C1OC(C)=O (stereo not given) the max response was 7.87% (inactive). C=C1CC[C@@H]2[C@@](C)(CO[C@@H]3O[C@H](CO)C(O)[C@H](O)C3O)[C@H](O)CC[C@@]2(C)[C@@H]1CC/C(C)=C/CO (stereo not given in full) was tested, and the outcome was “inactive”. For CC(C)(C)NS(=O)(=O)c1cncc(-c2cc(F)c3nc(N)nn3c2)c1, the outcome was “inactive”. CC(=O)O[C@@H]1c2c(C)coc2C(=O)[C@@]23O[C@@H]2CC[C@H](C)[C@@]13C was tested, and the max response was 9.51% (inactive). C/C=C/c1cc(OC)c2c(c1)[C@@H](C)[C@@H](c1ccc(O)c(OC)c1)O2 was tested, and the max response was -24.2% (inactive). In the case of CCOc1cc(C(=O)N2CCC(N3CCN(C)CC3)CC2)ccc1Nc1ncc2c(n1)N(C1CCCC1)c1ccccc1C(=O)N2C, the Potency is reported as 23.1 µM (active). O=C(Nc1ccc(S(=O)(=O)Nc2ccccc2Cl)c(Cl)c1)c1ccccn1 was tested, and the max response was -5.44% (inactive). In the case of CC1=CCC2C(C)(C)CCC[C@]2(C)[C@@]12CC[C@](C)(CC(=O)O)O2 (stereo not given in full), the max response is reported as -6.84% (inactive). For CC1CC[C@]2(C(=O)O)CC[C@]3(C(=O)O)C(=CCC4[C@@]5(C)CC[C@H](OC6OC(C)C(O)C(OC7OC(CO)C(O)C(O)C7O)C6O)C(C)(C)C5CC[C@]43C)C2C1C (stereo not given in full), the outcome was “inactive”.
